Test results reported in ChEMBL document CHEMBL2218924, “A broad activity screen in support of a chemogenomic map for kinase signalling research and drug discovery” (Biochem J, 2013).

Assays:
[1] = biological target: T1, Ephrin type-A receptor 3 (Homo sapiens) (UniProt P29320); conditions: at 10 µM
T1 sequence (whole entry): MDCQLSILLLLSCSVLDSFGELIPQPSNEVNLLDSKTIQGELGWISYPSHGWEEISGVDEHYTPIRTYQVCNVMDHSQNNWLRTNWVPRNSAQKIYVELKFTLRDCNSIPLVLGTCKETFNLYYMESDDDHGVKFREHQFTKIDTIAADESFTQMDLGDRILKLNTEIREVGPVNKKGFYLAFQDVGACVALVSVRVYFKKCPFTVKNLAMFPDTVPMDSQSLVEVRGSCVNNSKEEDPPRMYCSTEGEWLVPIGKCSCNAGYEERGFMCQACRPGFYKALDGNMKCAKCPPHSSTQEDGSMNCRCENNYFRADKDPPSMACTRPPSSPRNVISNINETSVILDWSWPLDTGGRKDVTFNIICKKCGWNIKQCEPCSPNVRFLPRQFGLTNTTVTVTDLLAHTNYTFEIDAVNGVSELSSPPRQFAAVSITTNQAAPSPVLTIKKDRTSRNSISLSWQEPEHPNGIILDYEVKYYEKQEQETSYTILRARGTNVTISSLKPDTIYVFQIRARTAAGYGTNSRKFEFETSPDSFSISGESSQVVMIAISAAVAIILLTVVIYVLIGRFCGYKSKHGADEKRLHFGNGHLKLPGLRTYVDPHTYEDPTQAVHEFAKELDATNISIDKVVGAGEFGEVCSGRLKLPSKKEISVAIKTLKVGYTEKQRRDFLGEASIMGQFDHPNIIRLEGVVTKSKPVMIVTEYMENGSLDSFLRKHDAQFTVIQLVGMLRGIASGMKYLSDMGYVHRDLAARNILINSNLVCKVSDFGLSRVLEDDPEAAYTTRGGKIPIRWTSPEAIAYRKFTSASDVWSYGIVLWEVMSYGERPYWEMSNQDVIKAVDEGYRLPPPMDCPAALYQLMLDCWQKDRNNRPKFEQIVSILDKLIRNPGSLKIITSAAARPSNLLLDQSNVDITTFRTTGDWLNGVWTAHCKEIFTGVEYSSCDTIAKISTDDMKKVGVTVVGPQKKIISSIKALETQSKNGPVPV

[2] = biological target: Ephrin type-A receptor 5 (Homo sapiens) (UniProt P54756); conditions: at 10 µM
Sequence of Ephrin type-A receptor 5 (Homo sapiens) (P54756 whole entry): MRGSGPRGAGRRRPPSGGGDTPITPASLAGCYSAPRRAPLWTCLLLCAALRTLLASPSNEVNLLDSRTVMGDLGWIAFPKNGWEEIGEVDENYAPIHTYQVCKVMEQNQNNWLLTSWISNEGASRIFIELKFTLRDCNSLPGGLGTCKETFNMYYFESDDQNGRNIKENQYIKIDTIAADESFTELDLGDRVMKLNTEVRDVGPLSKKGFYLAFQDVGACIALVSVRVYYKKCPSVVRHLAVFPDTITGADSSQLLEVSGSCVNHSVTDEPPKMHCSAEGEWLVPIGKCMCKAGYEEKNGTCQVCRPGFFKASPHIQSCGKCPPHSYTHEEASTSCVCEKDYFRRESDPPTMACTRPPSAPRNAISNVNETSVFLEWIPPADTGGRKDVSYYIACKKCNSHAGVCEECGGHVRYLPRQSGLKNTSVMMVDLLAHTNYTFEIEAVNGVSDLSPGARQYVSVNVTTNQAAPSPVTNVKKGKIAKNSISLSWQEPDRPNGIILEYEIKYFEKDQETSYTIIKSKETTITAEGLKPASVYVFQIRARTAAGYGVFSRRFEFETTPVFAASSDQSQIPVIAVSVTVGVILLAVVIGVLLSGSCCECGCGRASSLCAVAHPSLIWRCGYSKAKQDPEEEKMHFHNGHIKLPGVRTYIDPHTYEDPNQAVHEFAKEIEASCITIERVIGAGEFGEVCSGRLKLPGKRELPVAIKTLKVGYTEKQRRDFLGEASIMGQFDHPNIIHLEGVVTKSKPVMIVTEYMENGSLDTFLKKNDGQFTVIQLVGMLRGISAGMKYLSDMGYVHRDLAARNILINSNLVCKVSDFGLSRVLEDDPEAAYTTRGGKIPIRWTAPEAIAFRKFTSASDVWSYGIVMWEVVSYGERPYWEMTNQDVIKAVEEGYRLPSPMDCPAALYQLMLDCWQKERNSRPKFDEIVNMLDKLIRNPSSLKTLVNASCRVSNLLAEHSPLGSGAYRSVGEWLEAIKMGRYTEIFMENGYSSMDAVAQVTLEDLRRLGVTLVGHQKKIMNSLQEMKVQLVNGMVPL

[3] = biological target: Ephrin type-A receptor 7 (Homo sapiens) (UniProt Q15375); conditions: at 1 µM
Sequence of Ephrin type-A receptor 7 (Homo sapiens) (Q15375 28-998 limits assumed): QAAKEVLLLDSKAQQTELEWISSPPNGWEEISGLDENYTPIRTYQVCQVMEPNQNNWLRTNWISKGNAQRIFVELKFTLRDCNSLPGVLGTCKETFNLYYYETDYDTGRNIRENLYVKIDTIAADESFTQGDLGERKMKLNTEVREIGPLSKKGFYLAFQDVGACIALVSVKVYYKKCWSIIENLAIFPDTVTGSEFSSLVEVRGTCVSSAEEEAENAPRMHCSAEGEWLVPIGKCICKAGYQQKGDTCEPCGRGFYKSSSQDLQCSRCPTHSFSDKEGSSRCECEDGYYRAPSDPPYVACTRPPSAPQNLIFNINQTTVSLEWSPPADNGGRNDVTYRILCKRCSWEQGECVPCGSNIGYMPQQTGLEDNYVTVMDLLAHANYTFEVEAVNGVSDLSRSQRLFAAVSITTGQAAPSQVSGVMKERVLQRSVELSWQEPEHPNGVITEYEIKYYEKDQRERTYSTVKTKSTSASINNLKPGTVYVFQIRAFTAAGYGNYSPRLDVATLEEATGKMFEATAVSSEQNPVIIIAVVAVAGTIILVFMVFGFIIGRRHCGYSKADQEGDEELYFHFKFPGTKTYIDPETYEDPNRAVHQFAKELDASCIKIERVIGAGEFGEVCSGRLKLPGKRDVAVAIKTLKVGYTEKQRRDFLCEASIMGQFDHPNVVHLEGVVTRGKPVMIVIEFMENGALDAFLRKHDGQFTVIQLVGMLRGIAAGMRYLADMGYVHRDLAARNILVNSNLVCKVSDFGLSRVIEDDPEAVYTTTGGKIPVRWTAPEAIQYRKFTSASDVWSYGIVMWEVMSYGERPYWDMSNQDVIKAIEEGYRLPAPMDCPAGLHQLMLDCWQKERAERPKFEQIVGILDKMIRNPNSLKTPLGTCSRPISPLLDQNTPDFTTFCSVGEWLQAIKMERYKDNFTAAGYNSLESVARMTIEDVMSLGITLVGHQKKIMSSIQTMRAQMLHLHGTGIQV

[4] = biological target: Ephrin type-A receptor 7 (Homo sapiens) (UniProt Q15375); conditions: at 10 µM
[5] = biological target: T2, Ephrin type-A receptor 8 (Homo sapiens) (UniProt P29322); conditions: at 10 µM
T2 sequence (whole entry): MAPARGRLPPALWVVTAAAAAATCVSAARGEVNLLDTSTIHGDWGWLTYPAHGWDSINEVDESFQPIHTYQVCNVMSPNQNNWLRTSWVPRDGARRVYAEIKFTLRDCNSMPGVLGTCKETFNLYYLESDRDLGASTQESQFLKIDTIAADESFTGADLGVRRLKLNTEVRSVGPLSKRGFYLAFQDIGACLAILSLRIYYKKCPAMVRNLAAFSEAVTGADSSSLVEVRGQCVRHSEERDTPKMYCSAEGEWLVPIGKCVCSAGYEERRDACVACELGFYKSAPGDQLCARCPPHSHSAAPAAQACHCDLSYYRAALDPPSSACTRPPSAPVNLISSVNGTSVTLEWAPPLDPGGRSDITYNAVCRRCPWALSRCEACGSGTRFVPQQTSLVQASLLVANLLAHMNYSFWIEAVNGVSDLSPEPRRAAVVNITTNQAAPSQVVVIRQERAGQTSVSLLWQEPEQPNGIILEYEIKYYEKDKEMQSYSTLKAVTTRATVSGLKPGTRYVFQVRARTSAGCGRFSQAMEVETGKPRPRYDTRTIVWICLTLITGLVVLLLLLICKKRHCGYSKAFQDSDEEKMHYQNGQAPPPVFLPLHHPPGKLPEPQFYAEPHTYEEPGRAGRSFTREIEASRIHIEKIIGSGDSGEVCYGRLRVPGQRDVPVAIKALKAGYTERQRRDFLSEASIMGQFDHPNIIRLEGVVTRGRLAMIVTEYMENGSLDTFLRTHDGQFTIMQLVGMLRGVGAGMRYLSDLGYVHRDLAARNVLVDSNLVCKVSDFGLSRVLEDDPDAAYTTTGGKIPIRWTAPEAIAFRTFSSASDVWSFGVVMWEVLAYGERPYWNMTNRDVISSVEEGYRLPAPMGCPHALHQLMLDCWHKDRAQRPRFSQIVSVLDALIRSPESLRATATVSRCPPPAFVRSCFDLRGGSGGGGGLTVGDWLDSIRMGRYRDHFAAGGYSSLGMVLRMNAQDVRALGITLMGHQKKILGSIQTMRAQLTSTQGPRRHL

[6] = biological target: T3, Ephrin type-B receptor 4 (Homo sapiens) (UniProt P54760); conditions: at 1 µM
T3 sequence (whole entry): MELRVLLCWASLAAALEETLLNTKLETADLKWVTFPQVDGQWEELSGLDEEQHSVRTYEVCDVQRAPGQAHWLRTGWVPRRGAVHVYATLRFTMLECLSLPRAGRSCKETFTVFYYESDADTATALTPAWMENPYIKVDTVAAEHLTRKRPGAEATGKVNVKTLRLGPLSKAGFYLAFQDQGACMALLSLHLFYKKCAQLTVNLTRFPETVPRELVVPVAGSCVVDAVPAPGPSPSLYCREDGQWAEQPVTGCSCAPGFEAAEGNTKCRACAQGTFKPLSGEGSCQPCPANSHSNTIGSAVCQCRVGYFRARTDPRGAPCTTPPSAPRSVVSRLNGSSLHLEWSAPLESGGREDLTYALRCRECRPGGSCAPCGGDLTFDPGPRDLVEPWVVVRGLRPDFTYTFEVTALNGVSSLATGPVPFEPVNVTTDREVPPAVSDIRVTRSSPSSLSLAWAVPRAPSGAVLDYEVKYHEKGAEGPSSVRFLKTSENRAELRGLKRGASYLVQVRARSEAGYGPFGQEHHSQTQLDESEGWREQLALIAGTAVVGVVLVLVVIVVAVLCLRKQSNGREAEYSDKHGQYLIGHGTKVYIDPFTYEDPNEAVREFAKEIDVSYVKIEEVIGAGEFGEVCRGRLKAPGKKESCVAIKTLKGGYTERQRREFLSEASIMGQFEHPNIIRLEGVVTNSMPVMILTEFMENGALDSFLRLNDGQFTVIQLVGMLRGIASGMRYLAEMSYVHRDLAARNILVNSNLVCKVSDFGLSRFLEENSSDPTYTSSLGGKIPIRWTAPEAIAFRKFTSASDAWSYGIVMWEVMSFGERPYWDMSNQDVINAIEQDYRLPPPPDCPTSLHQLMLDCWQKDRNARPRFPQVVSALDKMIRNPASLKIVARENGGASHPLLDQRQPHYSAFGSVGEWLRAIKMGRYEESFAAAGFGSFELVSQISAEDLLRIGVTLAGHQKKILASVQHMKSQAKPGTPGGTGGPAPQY

[7] = biological target: T3, Ephrin type-B receptor 4 (Homo sapiens); conditions: at 10 µM
[8] = biological target: Receptor tyrosine-protein kinase erbB-4 (Homo sapiens) (UniProt Q15303); conditions: at 10 µM
Sequence of Receptor tyrosine-protein kinase erbB-4 (Homo sapiens) (Q15303 whole entry): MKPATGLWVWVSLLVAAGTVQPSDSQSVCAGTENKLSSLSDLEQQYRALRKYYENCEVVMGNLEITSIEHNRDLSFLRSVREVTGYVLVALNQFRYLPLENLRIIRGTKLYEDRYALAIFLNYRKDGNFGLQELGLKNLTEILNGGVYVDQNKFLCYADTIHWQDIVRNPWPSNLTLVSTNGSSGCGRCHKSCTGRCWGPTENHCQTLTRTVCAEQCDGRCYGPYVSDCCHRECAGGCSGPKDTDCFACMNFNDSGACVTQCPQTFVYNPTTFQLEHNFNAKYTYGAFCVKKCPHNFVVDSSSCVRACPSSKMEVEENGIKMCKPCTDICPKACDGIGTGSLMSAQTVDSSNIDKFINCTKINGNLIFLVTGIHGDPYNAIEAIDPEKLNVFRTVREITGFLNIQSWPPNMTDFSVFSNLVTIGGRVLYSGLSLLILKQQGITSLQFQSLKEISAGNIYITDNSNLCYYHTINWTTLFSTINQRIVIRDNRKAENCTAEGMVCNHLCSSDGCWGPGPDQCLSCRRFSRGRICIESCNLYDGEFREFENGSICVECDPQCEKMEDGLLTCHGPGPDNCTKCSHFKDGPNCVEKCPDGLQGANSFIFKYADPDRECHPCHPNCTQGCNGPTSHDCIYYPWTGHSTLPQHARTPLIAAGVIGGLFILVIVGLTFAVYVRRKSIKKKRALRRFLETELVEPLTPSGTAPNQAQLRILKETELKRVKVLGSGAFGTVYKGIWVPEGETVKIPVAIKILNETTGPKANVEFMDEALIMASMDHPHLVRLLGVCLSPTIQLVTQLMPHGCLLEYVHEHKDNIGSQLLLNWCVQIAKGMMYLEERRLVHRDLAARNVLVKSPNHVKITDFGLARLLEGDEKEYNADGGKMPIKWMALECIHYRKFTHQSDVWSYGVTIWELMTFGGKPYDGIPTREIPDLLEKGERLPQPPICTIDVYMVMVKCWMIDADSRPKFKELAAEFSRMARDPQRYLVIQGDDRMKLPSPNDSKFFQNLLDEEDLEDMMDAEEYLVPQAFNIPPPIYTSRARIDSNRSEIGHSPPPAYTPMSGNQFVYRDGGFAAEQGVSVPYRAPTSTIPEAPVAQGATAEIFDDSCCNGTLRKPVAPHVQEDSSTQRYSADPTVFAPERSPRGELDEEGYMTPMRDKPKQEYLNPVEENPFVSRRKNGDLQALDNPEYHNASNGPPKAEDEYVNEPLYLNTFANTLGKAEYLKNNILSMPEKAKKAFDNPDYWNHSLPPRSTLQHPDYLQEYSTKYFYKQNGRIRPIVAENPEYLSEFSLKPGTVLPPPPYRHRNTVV

[9] = biological target: Focal adhesion kinase 1 (Homo sapiens) (UniProt Q05397); conditions: at 1 µM
Sequence of Focal adhesion kinase 1 (Homo sapiens) (Q05397 2-1052 limits assumed): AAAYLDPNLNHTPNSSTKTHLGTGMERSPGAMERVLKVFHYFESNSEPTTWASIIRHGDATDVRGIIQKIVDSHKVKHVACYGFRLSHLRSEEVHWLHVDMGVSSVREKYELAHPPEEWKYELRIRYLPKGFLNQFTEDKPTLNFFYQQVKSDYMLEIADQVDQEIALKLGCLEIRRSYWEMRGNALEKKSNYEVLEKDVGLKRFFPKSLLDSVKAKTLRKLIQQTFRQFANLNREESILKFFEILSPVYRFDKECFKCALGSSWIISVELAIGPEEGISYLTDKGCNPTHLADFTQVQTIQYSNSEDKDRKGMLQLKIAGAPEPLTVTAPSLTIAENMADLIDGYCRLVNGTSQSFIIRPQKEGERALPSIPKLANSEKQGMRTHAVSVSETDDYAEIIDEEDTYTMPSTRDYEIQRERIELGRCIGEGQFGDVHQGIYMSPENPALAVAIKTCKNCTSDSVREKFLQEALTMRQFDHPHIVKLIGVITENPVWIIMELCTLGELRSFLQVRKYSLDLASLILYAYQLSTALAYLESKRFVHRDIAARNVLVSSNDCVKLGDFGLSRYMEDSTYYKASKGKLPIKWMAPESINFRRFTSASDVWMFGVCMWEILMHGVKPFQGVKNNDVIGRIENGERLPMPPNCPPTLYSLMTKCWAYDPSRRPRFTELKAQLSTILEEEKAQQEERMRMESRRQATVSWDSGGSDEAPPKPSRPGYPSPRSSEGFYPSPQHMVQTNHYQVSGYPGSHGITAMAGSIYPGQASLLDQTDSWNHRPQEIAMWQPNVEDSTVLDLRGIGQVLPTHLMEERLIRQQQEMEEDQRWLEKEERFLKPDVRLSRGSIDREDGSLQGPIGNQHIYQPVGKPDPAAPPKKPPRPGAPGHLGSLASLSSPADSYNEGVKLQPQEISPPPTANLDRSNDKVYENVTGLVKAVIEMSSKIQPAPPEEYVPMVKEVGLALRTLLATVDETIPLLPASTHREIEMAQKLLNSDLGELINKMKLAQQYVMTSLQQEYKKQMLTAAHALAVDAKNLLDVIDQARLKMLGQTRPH

[10] = biological target: Ephrin type-A receptor 5 (Homo sapiens) (UniProt P54756); conditions: at 1 µM
[11] = biological target: T2, Ephrin type-A receptor 8 (Homo sapiens); conditions: at 1 µM
[12] = biological target: T4, Ephrin type-B receptor 1 (Homo sapiens) (UniProt P54762); conditions: at 1 µM
T4 sequence (whole entry): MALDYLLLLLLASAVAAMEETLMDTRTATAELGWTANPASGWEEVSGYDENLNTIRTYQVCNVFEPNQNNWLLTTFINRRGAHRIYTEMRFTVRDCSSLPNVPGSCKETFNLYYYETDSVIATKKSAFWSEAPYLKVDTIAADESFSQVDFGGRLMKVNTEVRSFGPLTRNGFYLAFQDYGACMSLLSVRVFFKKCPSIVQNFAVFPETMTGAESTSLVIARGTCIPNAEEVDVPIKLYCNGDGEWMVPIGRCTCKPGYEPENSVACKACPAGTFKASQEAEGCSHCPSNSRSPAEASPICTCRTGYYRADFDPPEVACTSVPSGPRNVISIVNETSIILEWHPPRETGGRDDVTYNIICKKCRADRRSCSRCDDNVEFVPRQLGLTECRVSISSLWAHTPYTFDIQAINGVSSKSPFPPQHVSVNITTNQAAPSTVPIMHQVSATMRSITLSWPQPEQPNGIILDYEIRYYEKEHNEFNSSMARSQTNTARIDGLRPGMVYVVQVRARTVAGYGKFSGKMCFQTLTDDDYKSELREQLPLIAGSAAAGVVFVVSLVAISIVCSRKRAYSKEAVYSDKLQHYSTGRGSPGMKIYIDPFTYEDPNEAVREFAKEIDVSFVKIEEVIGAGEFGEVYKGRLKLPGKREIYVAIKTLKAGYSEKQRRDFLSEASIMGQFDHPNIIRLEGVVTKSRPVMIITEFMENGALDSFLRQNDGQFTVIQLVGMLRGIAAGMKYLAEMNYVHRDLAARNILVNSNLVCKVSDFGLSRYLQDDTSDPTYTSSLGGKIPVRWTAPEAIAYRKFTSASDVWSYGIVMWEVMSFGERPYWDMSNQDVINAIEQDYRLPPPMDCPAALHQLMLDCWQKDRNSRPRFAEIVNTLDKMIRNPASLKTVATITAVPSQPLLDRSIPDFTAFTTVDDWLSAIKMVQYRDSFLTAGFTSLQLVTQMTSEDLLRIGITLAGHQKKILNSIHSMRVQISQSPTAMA

[13] = biological target: T4, Ephrin type-B receptor 1 (Homo sapiens); conditions: at 10 µM
[14] = biological target: T5, Ephrin type-B receptor 2 (Homo sapiens) (UniProt P29323); conditions: at 1 µM
T5 sequence (whole entry): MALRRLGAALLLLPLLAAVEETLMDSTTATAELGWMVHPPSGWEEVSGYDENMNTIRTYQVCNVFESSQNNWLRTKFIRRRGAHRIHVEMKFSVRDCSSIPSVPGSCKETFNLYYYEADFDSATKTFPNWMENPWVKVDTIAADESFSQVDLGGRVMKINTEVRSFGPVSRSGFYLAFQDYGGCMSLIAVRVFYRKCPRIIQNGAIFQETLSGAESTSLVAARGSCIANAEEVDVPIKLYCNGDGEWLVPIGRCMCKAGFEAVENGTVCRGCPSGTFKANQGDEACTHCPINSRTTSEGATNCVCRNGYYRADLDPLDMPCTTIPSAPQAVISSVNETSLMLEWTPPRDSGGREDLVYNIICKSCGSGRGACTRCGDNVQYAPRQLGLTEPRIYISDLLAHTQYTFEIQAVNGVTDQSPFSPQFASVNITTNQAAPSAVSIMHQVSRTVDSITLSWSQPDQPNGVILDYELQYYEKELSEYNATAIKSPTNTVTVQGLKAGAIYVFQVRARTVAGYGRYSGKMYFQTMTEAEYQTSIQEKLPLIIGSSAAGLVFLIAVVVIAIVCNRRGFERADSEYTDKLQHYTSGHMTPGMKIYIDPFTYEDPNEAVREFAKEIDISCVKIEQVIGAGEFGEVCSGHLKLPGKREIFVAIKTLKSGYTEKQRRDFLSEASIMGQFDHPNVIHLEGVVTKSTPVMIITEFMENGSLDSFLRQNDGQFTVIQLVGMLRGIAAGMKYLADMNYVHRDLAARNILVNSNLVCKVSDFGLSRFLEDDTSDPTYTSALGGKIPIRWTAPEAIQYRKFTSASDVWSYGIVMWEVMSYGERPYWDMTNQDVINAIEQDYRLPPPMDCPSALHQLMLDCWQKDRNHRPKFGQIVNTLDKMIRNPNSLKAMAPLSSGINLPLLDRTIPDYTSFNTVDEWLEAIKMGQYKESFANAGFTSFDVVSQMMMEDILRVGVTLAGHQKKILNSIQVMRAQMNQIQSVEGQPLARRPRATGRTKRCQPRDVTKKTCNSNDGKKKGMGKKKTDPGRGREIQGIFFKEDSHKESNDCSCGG

[15] = biological target: T5, Ephrin type-B receptor 2 (Homo sapiens); conditions: at 10 µM

Structure (SMILES)	residual activity [1] [%]	residual activity [2] [%]	residual activity [3] [%]	residual activity [4] [%]	residual activity [5] [%]	residual activity [6] [%]	residual activity [7] [%]	residual activity [8] [%]	residual activity [9] [%]	residual activity [10] [%]	residual activity [11] [%]	residual activity [12] [%]	residual activity [13] [%]	residual activity [14] [%]	residual activity [15] [%]
Nc1n[nH]c2nc3ccccc3nc12	98	97	99	79	91	97	77	87	97						
CCCCc1c(-c2ccc(O)cc2)[nH]c2nccnc12	30	66	83	39	58	74	16		76	95	90	64	22	96	82
